Sampled rows, rich in hits. Any-hit rate of the full collection: about 2.2%.
ANO1 activ: activates or potentiates the mouse TMEM16A chloride channel. B-score at 10 µM. Q8BHY3. 0.3% of 340,000 active. HEK293 TMEM16A/YFP-H148Q/I152L, iodide quench fluorescence; stronger effect = lower value;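 active = fluorescence-ratio B-score plate-corrected deviation score at least 3 library SD below zero, with starting fluorescence score within 5 deviations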;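 also: channel opened by trigger with iodide after compound preincubation; score built on the fluorescence ratio of max minus min over baseline; more negative score means more quench and so TMEM16A activation or potentiation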
TLR4-MyD88 BLA: inhibitors of human TLR4-MyD88 binding; HeLa CL3-4 TLR4/MyD88 BLA complementation, FRET ratio; inhibition, % at 8.4 µM; 0.18% of 200,000 active; AID 861; in the data active = inhibition above about 25%
ANO1 block: blocks the mouse calcium-activated chloride channel TMEM16A. Q8BHY3. HEK293 TMEM16A/YFP iodide influx fluorescence, ionomycin. AID 588511. 1.2% of 310,000 active. normalized B-score (activity score, 25-100; higher = stronger inhibition) at 10 µM;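 active = ratio plate-corrected score three or more library SD toward inhibition, starting fluorescence score within five deviations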;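 also: score derived from kinetic fluorescence span divided by baseline fluorescence per well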
TLR9-MyD88 inh: TLR9-MyD88 interaction inhibition; 0.21% of 340,000 active; CHO BLA complementation TLR9-MyD88, CCF4 FRET ratio; inhibition, % at 4.98 µM; Q9NR96+Q99836;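 active = inhibition above the mean over all tested compounds plus 3 SD, cut at about 21% in these data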
NOD2 RIPK2 PPI: NOD2-RIPK2 protein interaction inhibition; CHO BLA complementation NOD2-RIPK2, CCF4 ratio; inhibition, % at 4.98 µM; AID 624267; 0.38% of 360,000 active; in the data active = inhibition above about 21%
GRK2 inh: human GRK2 inhibition via aptamer displacement | P25098 | bead flow cytometry, FAM-aptamer displacement from GRK2 | inhibition of aptamer binding, % at 10 µM | 0.59% of 330,000 active;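 active = inhibition of aptamer binding above 40%, roughly 3 SD of noise, on plates passing a quality check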;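 also: median bead fluorescence of bound FAM aptamer so fluorescent compounds give negative values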
Target sequence (P25098 whole entry, looked up): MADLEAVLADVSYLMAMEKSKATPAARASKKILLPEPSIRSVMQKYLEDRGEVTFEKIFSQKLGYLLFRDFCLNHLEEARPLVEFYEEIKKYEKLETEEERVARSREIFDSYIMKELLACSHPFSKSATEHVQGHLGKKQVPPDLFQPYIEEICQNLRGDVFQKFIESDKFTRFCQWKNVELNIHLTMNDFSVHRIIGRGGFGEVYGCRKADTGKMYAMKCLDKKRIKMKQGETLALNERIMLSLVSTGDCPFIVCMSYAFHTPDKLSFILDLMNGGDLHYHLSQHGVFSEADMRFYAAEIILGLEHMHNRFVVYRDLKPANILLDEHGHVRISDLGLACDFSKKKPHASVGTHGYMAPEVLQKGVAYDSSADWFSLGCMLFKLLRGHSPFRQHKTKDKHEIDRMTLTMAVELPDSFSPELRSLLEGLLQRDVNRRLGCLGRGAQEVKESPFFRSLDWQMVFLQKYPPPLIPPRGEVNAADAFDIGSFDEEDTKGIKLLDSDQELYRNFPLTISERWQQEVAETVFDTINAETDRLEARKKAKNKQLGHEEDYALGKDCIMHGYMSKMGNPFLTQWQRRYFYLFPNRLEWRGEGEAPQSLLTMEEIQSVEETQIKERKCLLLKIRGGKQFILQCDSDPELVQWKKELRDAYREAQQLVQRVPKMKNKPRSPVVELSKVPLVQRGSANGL
Hits are given with their value.

How did C[C@@H]1CN([C@@H](C)CO)C(=O)c2cc(N(C)C)ccc2O[C@@H](C)CCCCO[C@@H]1CN(C)Cc1ccc2c(c1)OCO2 do in these assays?
TLR9-MyD88 inh: inactive; NOD2 RIPK2 PPI: inactive

Results for CCN(Cc1ccccc1)c1ccc(/C=N/N=C(N)N)cc1 ?
ANO1 activ: inactive; TLR4-MyD88 BLA: inactive; ANO1 block: 100; TLR9-MyD88 inh: inactive; NOD2 RIPK2 PPI: inactive; GRK2 inh: inactive

Results for CCc1ccc(OCC(=O)Nc2ccncc2)cc1 ?
ANO1 activ: inactive; ANO1 block: inactive; TLR9-MyD88 inh: inactive; NOD2 RIPK2 PPI: inactive; GRK2 inh: inactive

How did CCOc1cc(/C=C2\N=C(SCC)SC2=O)cc([N+](=O)[O-])c1OC(C)=O do in these assays?
ANO1 activ: inactive; TLR4-MyD88 BLA: inactive; ANO1 block: 100; TLR9-MyD88 inh: inactive; NOD2 RIPK2 PPI: inactive; GRK2 inh: inactive

How did CCN(c1ccccc1)c1nc(C#N)nc(N(CC)c2ccccc2)n1 do in these assays?
ANO1 activ: inactive; ANO1 block: 25; TLR9-MyD88 inh: inactive; NOD2 RIPK2 PPI: inactive; GRK2 inh: inactive

What do the screens show for `CCCCn1ccnc1C(=O)c1cccc(S(=O)(=O)N2CC(C)CC(C)C2)c1` (stereo unspecified)?
ANO1 activ: inactive; TLR4-MyD88 BLA: inactive; ANO1 block: 100; TLR9-MyD88 inh: inactive; NOD2 RIPK2 PPI: inactive; GRK2 inh: inactive

What do the screens show for `O=C1CC(c2cccc([N+](=O)[O-])c2)c2ccc3ccccc3c2N1` (stereo unspecified)?
ANO1 activ: inactive; TLR4-MyD88 BLA: inactive; ANO1 block: 25; TLR9-MyD88 inh: inactive; NOD2 RIPK2 PPI: inactive; GRK2 inh: inactive

Results for N#Cc1c(NC(=O)C2CC=CCC2C(=O)O)sc2c1CCCCCC2 (stereo unspecified) ?
ANO1 activ: inactive; TLR4-MyD88 BLA: inactive; ANO1 block: inactive; TLR9-MyD88 inh: inactive; NOD2 RIPK2 PPI: inactive; GRK2 inh: 73

How did N#CC(C#N)=Cc1cccn1-c1ccc(S(N)(=O)=O)cc1 do in these assays?
ANO1 activ: -6.1; TLR4-MyD88 BLA: inactive; ANO1 block: inactive; TLR9-MyD88 inh: inactive; NOD2 RIPK2 PPI: inactive; GRK2 inh: inactive

How did CCC1(C)Cc2c(sc3[nH]c(=S)[nH]c(=S)c23)CO1 (stereo unspecified) do in these assays?
ANO1 activ: inactive; ANO1 block: inactive; TLR9-MyD88 inh: inactive; NOD2 RIPK2 PPI: inactive; GRK2 inh: inactive

Results for CN(C)CCN(Cc1ccccc1)C(c1cc2ccccc2o1)c1nnnn1C(C)(C)C (stereo unspecified) ?
NOD2 RIPK2 PPI: inactive

What do the screens show for `O=C(Nc1cccc(C(F)(F)F)c1)N1CCC(c2nc(-c3ccc(F)cc3)no2)CC1`?
ANO1 activ: inactive; TLR4-MyD88 BLA: inactive; ANO1 block: 25; TLR9-MyD88 inh: inactive; NOD2 RIPK2 PPI: inactive; GRK2 inh: inactive

What do the screens show for `Cc1ccccc1OCCSCc1nc2ccccc2[nH]1`?
ANO1 activ: inactive; TLR4-MyD88 BLA: inactive; ANO1 block: inactive; TLR9-MyD88 inh: inactive; NOD2 RIPK2 PPI: inactive; GRK2 inh: inactive

Results for CCOC(=O)Nc1ccc2c(c1)N(C(=O)CN(C)C)c1ccccc1CC2 ?
ANO1 activ: inactive; ANO1 block: 100; TLR9-MyD88 inh: inactive; NOD2 RIPK2 PPI: inactive; GRK2 inh: inactive

Results for CCN(CC)S(=O)(=O)c1cccc(NC(=O)COC(=O)CCC(=O)c2cccs2)c1 ?
ANO1 activ: inactive; TLR4-MyD88 BLA: inactive; ANO1 block: inactive; TLR9-MyD88 inh: inactive; NOD2 RIPK2 PPI: inactive; GRK2 inh: inactive

Results for NNC(=O)c1sccc1OCc1ccc(Cl)cc1Cl ?
ANO1 activ: inactive; TLR4-MyD88 BLA: inactive; ANO1 block: 25; TLR9-MyD88 inh: inactive; NOD2 RIPK2 PPI: inactive; GRK2 inh: inactive

Results for CC(C)C[C@H]1CN(CCCC[C@@H]2CNC(=O)C(=O)N2CC2CCCCC2)C(=O)C(=O)N1CC1CCCCC1 ?
NOD2 RIPK2 PPI: inactive

How did Cc1cc(C)cc(NC(=O)C2CCN(c3nccs3)CC2)c1 do in these assays?
ANO1 activ: -14.4; TLR4-MyD88 BLA: inactive; ANO1 block: inactive; TLR9-MyD88 inh: inactive; NOD2 RIPK2 PPI: inactive; GRK2 inh: inactive

Results for COc1ccc(C(=O)C2CCN(C(=S)NCCc3ccc(OC)c(OC)c3)CC2)cc1 ?
ANO1 activ: inactive; TLR4-MyD88 BLA: inactive; ANO1 block: inactive; TLR9-MyD88 inh: inactive; NOD2 RIPK2 PPI: inactive; GRK2 inh: inactive

What do the screens show for `Cc1csc2nc(CSc3nc4ccccc4o3)c(Br)n12`?
ANO1 activ: inactive; TLR4-MyD88 BLA: inactive; ANO1 block: 25; TLR9-MyD88 inh: inactive; NOD2 RIPK2 PPI: inactive; GRK2 inh: inactive

What do the screens show for `CC(NC(=O)c1cc2cc(Br)ccc2oc1=N)c1ccccc1` (stereo unspecified)?
ANO1 activ: inactive; ANO1 block: 25; TLR9-MyD88 inh: inactive; NOD2 RIPK2 PPI: inactive; GRK2 inh: inactive

What do the screens show for `Clc1ccc(OCCCN2CCCCC2)c(Br)c1`?
ANO1 activ: -14; TLR4-MyD88 BLA: inactive; ANO1 block: inactive; TLR9-MyD88 inh: inactive; NOD2 RIPK2 PPI: inactive; GRK2 inh: inactive

What do the screens show for `O=C(O)c1cnc(-c2ccccc2)nc1Sc1ccc(Cl)cc1Cl`?
ANO1 activ: inactive; TLR4-MyD88 BLA: inactive; ANO1 block: 100; TLR9-MyD88 inh: inactive; NOD2 RIPK2 PPI: inactive; GRK2 inh: inactive

What do the screens show for `Cc1cn([C@H]2C[C@H](O)[C@@H](/C=C/C(=O)NCc3ccccc3)O2)c(=O)[nH]c1=O`?
NOD2 RIPK2 PPI: inactive

What do the screens show for `Cc1ccc(NS(=O)(=O)c2ccc(NC(=O)CSc3ccc(Cl)cc3)cc2)c(C)c1`?
ANO1 activ: inactive; TLR4-MyD88 BLA: inactive; ANO1 block: 25; TLR9-MyD88 inh: inactive; NOD2 RIPK2 PPI: inactive; GRK2 inh: inactive

What do the screens show for `CN(C(=O)COC(=O)CCCN1C(=O)c2cccc3cccc(c23)C1=O)C1CCS(=O)(=O)C1` (stereo unspecified)?
ANO1 activ: inactive; ANO1 block: inactive; TLR9-MyD88 inh: inactive; NOD2 RIPK2 PPI: inactive; GRK2 inh: inactive

What do the screens show for `CCC1=C(OC(=O)N(CC)CC)N2C(=O)OC(=NCCOC)[C@]2(Cc2ccccc2)[C@H]2C1=CC[C@H]1C(=O)N(CC(=O)OC)C(=O)[C@H]12`?
ANO1 activ: inactive; ANO1 block: 25; TLR9-MyD88 inh: inactive; NOD2 RIPK2 PPI: inactive; GRK2 inh: inactive

How did CCOC(=O)C1CCCN(C(=O)c2cc(=O)c3ccccc3o2)C1 (stereo unspecified) do in these assays?
ANO1 activ: inactive; TLR4-MyD88 BLA: inactive; ANO1 block: inactive; TLR9-MyD88 inh: inactive; NOD2 RIPK2 PPI: inactive; GRK2 inh: inactive

What do the screens show for `C=C(C(=O)c1ccccc1)C(CC(=O)c1ccccc1)c1ccccc1` (stereo unspecified)?
ANO1 activ: inactive; TLR4-MyD88 BLA: inactive; ANO1 block: 100; TLR9-MyD88 inh: inactive; NOD2 RIPK2 PPI: inactive; GRK2 inh: inactive

What do the screens show for `Cc1cccc(C)c1NC(=O)CN(C)C(=O)c1cccc(NS(=O)(=O)c2ccccc2)c1`?
ANO1 activ: inactive; ANO1 block: inactive; TLR9-MyD88 inh: inactive; NOD2 RIPK2 PPI: inactive; GRK2 inh: inactive

Results for COc1cc(/C=C/C(=O)OCC(=O)Nc2cc(S(=O)(=O)N(C)C)ccc2Cl)ccc1O ?
ANO1 activ: inactive; ANO1 block: inactive; TLR9-MyD88 inh: inactive; NOD2 RIPK2 PPI: inactive; GRK2 inh: inactive

High-throughput results from PubChem BioAssay.
